# Assay outcomes deposited in PubChem BioAssay by The Scripps Research Institute Molecular Screening Center.
# Hits are enriched below; roughly 1.1% of the tested compounds scored in any of these assays.
# MOR-DOR ag-1 = OPRM1-OPRD1 heterodimerization agonism; P35372+P41143; cells, luminescence; activation, % at 9.3 µM; 340,000 tested, 0.3% active; AID 504326; in the data active = activation above about 18%;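 note: 0% = vehicle-treated cells and 100% = reference agonist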
# MOR-DOR inv ag-1 = mu-delta opioid heterodimer inverse agonism; 340,000 tested, 0.21% active; cell-based MOR-DOR heterodimer luminescence; inhibition, % at 9.3 µM; P35372+P41143; in the data active = inhibition above about 22%, passing the limit was not always enough;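 note: 0% = cells with DMSO and 100% = wells without cells with DMSO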
# HTR5A inv ag = inverse agonist of human HTR5A in OPRM1-OPRD1 counter-screen. P47898. HTR5A cell line, luminescence, inverse agonism. inhibition, % at 9.3 µM. 340,000 tested, 0.083% active. AID 504634; in the data active = inhibition mostly above about 23%, no sharp cut-off; inactive = mostly below about 18%;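 note: 0% = cells with DMSO and 100% = no-cell wells with DMSO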
# HTR5A ag ctr = HTR5A agonism, opioid heterodimer counter-screen; 340,000 tested, 0.61% active; P47898; HTR5A agonist assay, luminescence, cell-based; activation, % at 9.3 µM; in the data active = activation mostly above about 9.5%, no sharp cut-off; inactive = mostly below about 7.6%;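 note: 0% = cells with vehicle only and 100% = reference agonist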
# OPRM1-D1 inv cf = OPRM1-OPRD1 heterodimer inverse agonism, confirmation | inhibition, % at 9.3 µM | cells expressing OPRM1/OPRD1 heterodimer, luminescence | 580 tested, 20% active | shares compounds with MOR-DOR inv ag-1; in the data active = inhibition above about 32%;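 note: 0% = cells with DMSO and 100% = wells lacking cells with DMSO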
# HTR5A inv ctr2 = inverse agonist of human HTR5A in OPRM1-OPRD1 counter-screen. shares compounds with MOR-DOR inv ag-1. HTR5A-expressing cells, luminescence, inverse agonism. inhibition, % at 9.3 µM. 580 tested, under 10 active. AID 504914;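 note: 0% = cells with DMSO and 100% = no-cell wells with DMSO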
# MOR-DOR inv ag-2 = opioid heterodimer inverse agonism, HTR5A counter-screen | shares compounds with HTR5A inv ag | 190 tested, under 10 active | AID 504912 | U2OS counter-screen cells, complementation luminescence | inhibition, % at 9.3 µM;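 note: 0% = cells with DMSO and 100% = wells without cells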
# HTR5A inv confrm = HTR5A (human) inverse agonism, confirmation; shares compounds with HTR5A inv ag; HTR5A-expressing cells, luminescence; inhibition, % at 9.3 µM; 190 tested, under 10 active; AID 504916;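 note: 0% = cells with DMSO and 100% = no cells with DMSO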
# MOR-DOR ag-2 = promotes OPRM1-OPRD1 heterodimerization in HTR5A counter-screen | shares compounds with HTR5A ag ctr | U2OS counter-screen cells, complementation luminescence, 3 h | activation, % at 9.3 µM | 800 tested, 13% active | AID 504913; in the data active = activation above about 18%
# HTR5A ag conf = HTR5A (human) agonism, confirmation. shares compounds with HTR5A ag ctr. HTR5A agonist cell assay, luminescence. activation, % at 9.3 µM. 800 tested, 17% active; in the data active = activation above about 17%;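 note: 0% = cells with vehicle only and 100% = full reference agonist response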
# Numbers without * were called inactive; . = no result given. Unless noted, the rule behind the calls is not given here.
SMILES,MOR-DOR ag-1,MOR-DOR inv ag-1,HTR5A inv ag,HTR5A ag ctr,MOR-DOR ag-2,HTR5A ag conf,others
CCCCC/C(=N/O)c1c(C)[nH]c2ccccc12,6,-32,-40,15*,4,2,
COc1ccc2c(CCN)c[nH]c2c1,-1,5,-190,32*,-1,-1,
C=CCn1c(O)c(C(CC)=NCCc2c[nH]c3ccccc23)c(=O)[nH]c1=O,-1,3,-104,31*,-2,-1,
N#Cc1c(/N=C/c2ccc(O)cc2O)sc2c1C1CCN2CC1,-10,51*,7,-2,.,.,OPRM1-D1 inv cf=-4;HTR5A inv ctr2=10
CC1CCC(C(C)C)C(OC(=O)Cn2c(COc3ccccc3)[n+](C)c3ccccc32)C1 (stereo not given),1,-7,-6,15*,3,6,
CC1CCC/C=C/C2CC(O)CC2C(O)/C=C/C(=O)O1 (stereo not given),-6,38*,-29,0,.,.,OPRM1-D1 inv cf=14;HTR5A inv ctr2=-3
CCOC(=O)N1CCC(NC(=O)CCc2nc(C3=CCN(C)CC3)no2)CC1,-1,4,0,0,.,.,
CC(C)N1CCN(Cc2ccccc2C(F)(F)F)CC1CCO (stereo not given),2,-11,16,-6,.,.,
ON1C2CCCCC2N(O)C1c1ccccc1F (stereo not given),-9,54*,9,-3,.,.,OPRM1-D1 inv cf=-472;HTR5A inv ctr2=-63
CC(C)(C)OC(=O)c1c(N)n(Cc2ccco2)c2nc3ccccc3nc12,-7,40*,20,1,.,.,OPRM1-D1 inv cf=96*;HTR5A inv ctr2=17
Cc1cc(=O)oc2cc3c(cc12)CCCN3,-1,6,-4,1,.,.,
CC(=O)O[C@]1(c2ccccc2)CCN(C)[C@H]2CCCC[C@@H]21,-3,15,-40,1,.,.,
CCCCNC(=S)N1CCn2cccc2C1c1cccnc1 (stereo not given),-2,10,6,-2,.,.,
COCCn1c(O)c(/C=N/NC(=O)CSC(=S)N2CCCC2)c(=O)[nH]c1=S,-4,16,30*,-1,.,.,MOR-DOR inv ag-2=-24;HTR5A inv confrm=-9
O=C(c1cnn2c(C(F)(F)F)cc(-c3ccccc3)nc12)N1CCC2(CC1)OCCO2,-1,4,16,-1,.,.,
O=c1[nH]c(=O)n(Cc2ccco2)c(O)c1C=NCCCn1ccnc1,-1,7,18,-7,.,.,
COc1ccc(-n2c(CNCCc3ccc(C)cc3)nc3ccccc3c2=O)cc1,1,-5,3,4,.,.,
c1ccc(CN2CCc3nc4ccccc4cc3C2)cc1,0,1,4,-1,.,.,
Cc1cccc(CSc2nc3c(cc2C#N)CN(C)CC3)c1,-3,18,-51,20*,0,0,
O=[N+]([O-])c1ccc(O)c([N+](=O)[O-])c1,-2,12,-3,1,.,.,
O=c1[nH]c(O)c(N=Nc2cc([N+](=O)[O-])ccc2O)c(=O)[nH]1,-6,29,28*,-10,.,.,MOR-DOR inv ag-2=21;HTR5A inv confrm=16
CCCN1CC[C@@H]2c3cc(O)ccc3CC[C@@H]21,1,-5,-20,6,.,.,
CCCN(CCC)C1CCc2cccc(O)c2C1 (stereo not given),-2,10,-146,46*,1,56*,
CC(NCc1cccc(Cl)c1Cl)C(O)c1ccccc1 (stereo not given),-1,4,-20,8,.,.,
C=CCn1c(O)c(/C(C)=N/N2CCCCC2)c(=O)[nH]c1=O,-3,17,-51,20*,17,9,
